Common to all, as to assay: Cytotoxic Profiling of Annotated Libraries Using Quantitative High-Throughput Screening (AID 1296008); further: nearly all actives have a fitted effect of over 60% in size
Holding throughout (conditions): Five cell lines viability, CellTiter-Glo ATP luminescence, 48-72 h; max response: stronger effect = lower value
(In general: In ATP-based viability assays light output follows the ATP content of the culture.)

One test concerns CRL-7250. In outline: (§1)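 Cells exposed to compounds for 48 or 72 hr at 37 degrees Celsius. Viability read as ATP-coupled luminescence with CellTiter-Glo after 10 min at room temperature.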
Another test deals with HEK293. In outline: as §1
A further test relates to HaCat. In outline:
as §1

The test system of the next test is KB-3-1. In outline:
as §1

For the next test, the system named is NIH3T3. In outline:
as §1

“And” between values parts separate entries of the source, which are not always exact repeats. Equal values may be shown once. Inconclusive results are not listed. Unmarked numbers belong to inactive results. The source made the active and inactive calls. The call rests on the fitted dose curve; in most records, active means well fitted inhibition curve with a large enough effect; inconclusive means small, poorly fitted or top-dose-only effect; inactive means flat fitted curve, though single readings scatter.
On the % scale 0 is the no-effect control and ±100 the full control effect; potency means the concentration at half of the fitted maximal effect.

Take `CC1CCC2(C)C(CC(O)C(O)C23CO3)C1(C)CCC1=CC(O)OC1=O` (stereo not given): the max response in the test with CRL-7250 was 3.32%; in the test on HaCat, 0.263%; in the test on KB-3-1 it was -2.97%; with NIH3T3, -4.84%. Further, the compound was called inactive in the test on HEK293.
With `CC(=O)c1cnc2ccc(-c3cc(Cl)c(O)c(Cl)c3)nc2c1NC1CCC(CN(C)C)CC1` (stereo not given), the Potency in the test with CRL-7250 was 166 nM (active) and 1.19 µM (active); in the test with HEK293, 52.4 nM (active) and 237 nM (active); in the test on HaCat, 33.1 nM (active); with KB-3-1, 75 nM (active); with NIH3T3, 93.3 nM (active) and 299 nM (active).
Regarding `CO[C@@H](Cc1ccc(OCCc2nc(-c3ccccc3)oc2C)c2ccsc12)C(=O)O`, the result in the test on CRL-7250, in the test with HEK293, with HaCat and in the test with NIH3T3 was inactive. In addition, the max response in the test on KB-3-1 is -3.49%.
For `C[C@@H]1O[C@@H](O[C@@H]2[C@@H](O)[C@@H](O)[C@H](O[C@@H]3[C@@H](O)[C@@H](O[C@]4(CO)O[C@H](CO)[C@@H](O)[C@@H]4OC(=O)/C=C/c4ccc(O)cc4)O[C@H](CO)[C@H]3OC(=O)/C=C/c3ccc(O)cc3)O[C@H]2C)[C@H](O)[C@H](O)[C@H]1O`, the max response is -4.29% in the test with CRL-7250 and 1.83% in the test with HaCat. For the same compound, the call in the test with HEK293, in the test on KB-3-1 and in the test on NIH3T3 was inactive.
As to `CC[C@H]1OC(=O)[C@H](C)[C@@H](OC2C[C@@](C)(OC)[C@@H](O)[C@H](C)O2)[C@H](C)[C@@H](OC2O[C@H](C)C[C@H](NC)[C@H]2O)[C@](C)(O)C[C@@H](C)CN(C)[C@H](C)[C@@H](O)[C@]1(C)O` (stereo not given in full), the call with CRL-7250, in the test on HEK293 and in the test on HaCat was inactive. Also, the max response in the test on KB-3-1 is -2.3%; with NIH3T3 it was -0.0862%.
Consider `O=C(OCC12OC1C=CC(OC(=O)c1ccccc1)C2O)c1ccccc1` (stereo not given), for which the max response in the test on CRL-7250 is 4.27%; with HaCat, 0.27%; with KB-3-1, 9.03%; in the test on NIH3T3 it was -13.1%. Moreover, the compound was called inactive with HEK293.
`CCN(c1cc(C#CCN2CCOCC2)cc(C(=O)NCc2c(C)cc(C)[nH]c2=O)c1C)C1CCC(N(C)CCOC)CC1` (stereo not given): the result in the test with CRL-7250, with HEK293, in the test with KB-3-1 and with NIH3T3 was inactive. The max response with HaCat was -3.84%.
For the compound `C=C1CC2C3(C)C(OC(C)=O)CC(=O)OC(C)(C)C3C(O)C(OC(C)=O)C2(C)C2C(=O)OC(C)C(=O)C12C` (stereo not given), the max response in the test with CRL-7250 was -7.53%; in the test on HaCat, -15.7%; with KB-3-1 it was 8.43%; in the test on NIH3T3 it was -3.76%. The call with HEK293 was inactive.
In the case of `C[C@@H]1O[C@@H](O[C@H]2[C@H](OC(=O)C34CCC5(C)C(=CCC6C7(C)CC(O)C(O[C@@H]8O[C@H](C(=O)O)[C@@H](O)[C@H](O)[C@H]8O)C(C)(C(=O)O)C7CCC65C)C3CC(C)(C)CC4O)O[C@H](C)[C@@H](O)[C@@H]2O)[C@H](O)[C@@H](O[C@@H]2OC[C@](O)(CO)[C@H]2O[C@@H]2O[C@H](CO)[C@@H](O)[C@H](O)[C@H]2O)[C@H]1O` (stereo not given in full), the max response in the test on CRL-7250 was -4.39%; in the test with HaCat it was -8.41%. For the same compound, the call with HEK293, with KB-3-1 and in the test with NIH3T3 was inactive.
Take `COc1cc(/C=C/C(=O)O[C@H]2[C@H](OC(=O)/C=C/c3cc(OC)c(O)c(OC)c3)O[C@H](CO[C@@H]3O[C@H](CO)[C@@H](O)[C@H](O)[C@H]3O)[C@@H](O)[C@@H]2O)ccc1O`: the compound was classed as inactive with CRL-7250 and with HEK293. For the same compound, the max response in the test with HaCat is -26%; with KB-3-1, 7.55%; in the test on NIH3T3, -14.9%.
Regarding `C[C@H]1CN(C[C@H](Cc2ccccc2)C(=O)NCC(=O)O)CC[C@@]1(C)c1cccc(O)c1`, the max response in the test on CRL-7250 was -8.36%. The compound was called inactive in the test with HEK293, with HaCat, with KB-3-1 and with NIH3T3.
Consider `CC(C)(C)c1cc(CN2CCN(CC(O)c3ccc(Cl)cc3)CC2)cc(C(C)(C)C)c1O` (stereo not given), for which the max response in the test with CRL-7250 is -1.02%; with KB-3-1, -8.12%. In addition, the compound was called inactive with HEK293, in the test on HaCat and in the test on NIH3T3.

For the origin of these results see PubChem BioAssay (NCATS).
